Methyltransferases: Primary Screen for Target Class Profiling of Small Molecule Inhibitors of Methyltransferases; AID 1745853, 2022; 3.9% of 25,000 active; calls only at 40 µM; purified enzyme, MTase-Glo SAH luminescence; hits give low values; call rule not given here
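Each enzyme was reacted with SAM and its substrate, with compounds tested once at 40 uM; SAH formed was read by MTase-Glo luminescence.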
Calls only; ! = repeats disagree. This excerpt belongs to a sample that is enriched for hits.

COC(=O)c1ncn2c1C(=O)N(c1cccc(SC)c1)C(C)(C(=O)NC1CCCCC1)C2 (configuration not stated) was read as Methyltransferases inactive.
`Oc1cccc(Nc2ccnc3[nH]c4ccccc4c23)c1` gave Methyltransferases active.
`CC1(O)CCC2C(C3C1CCC3(C)O)C2(C)C` (configuration not stated) gave Methyltransferases inactive.
For CC(C)CCn1c(=O)c2ccccc2n2c(CCC(=O)NCc3ccccc3)nnc12 the results were Methyltransferases inactive.
CCc1cc2c(cc3n2CC(C)(C(=O)NC2CCC(C)CC2)N(CCN(CC)CC)C3=O)s1 (configuration not stated) was read as Methyltransferases inactive.
For CC(C)NC(=O)c1ccc2c(=O)n(C(C)C)c3nn(Cc4ccc(N5CCCC5=O)cc4)c(=O)n3c2c1 the results were Methyltransferases inactive.
Screening Cc1cccc(CNC(=O)Cn2ccc3cc(S(=O)(=O)N4CCCCC4)ccc32)c1 returned Methyltransferases inactive.
Screening O=C(Nc1ccncc1)c1cc([N+](=O)[O-])ccc1Cl returned Methyltransferases inactive.
For CC(C)CCNC(=O)C1(C)Cn2nc(C(=O)NCCc3cccs3)cc2C(=O)N1C (configuration not stated) the results were Methyltransferases inactive.
C=C1C(=O)OC2CC(C)C(CCC(C)=O)=CCC12 (configuration not stated) was read as Methyltransferases inactive.
CC(C)(Sc1ccc(CCN(CCCCC2CCCCC2)C(=O)NC2CCCCC2)cc1)C(=O)O was read as Methyltransferases active!.
Screening CC1(C(=O)NCc2ccc(F)cc2)Cn2cnc(C(=O)NCCc3ccco3)c2C(=O)N1C1CC1 (configuration not stated) returned Methyltransferases inactive.
Screening COC(=O)c1ncn2c1C(=O)N(Cc1ccccc1C)C(C)(C(=O)NCc1ccccc1)C2 (configuration not stated) returned Methyltransferases inactive.
`CC(C)=CCC/C(C)=C/CO[C@@H]1O[C@H](CO)[C@@H](O)[C@H](O)[C@H]1O` gave Methyltransferases inactive.
Screening CCCn1c(=O)c2ccccc2n2c(=O)n(Cc3cc(C)ccc3C)nc12 returned Methyltransferases inactive.
For CC(C(=O)N1CCCCC1)n1ccc2cc(S(=O)(=O)N3CCCC3)ccc21 (configuration not stated) the results were Methyltransferases inactive.
`O=c1c2ccccc2n2c(-c3cccc(Cl)c3)nnc2n1CCc1ccccc1` gave Methyltransferases inactive.
For CCc1ccccc1NC(=O)Cn1nc2n(CC(C)C)c(=O)c3ccc(C(=O)NC(C)C)cc3n2c1=O the results were Methyltransferases inactive.
For CCOc1ccc(CN2C(=O)c3cc4ccc(OC)cc4n3CC2(C)C(=O)NC2CCCC2)cc1 (configuration not stated) the results were Methyltransferases inactive.
O=C(CCc1nnc2n(Cc3ccccc3Cl)c(=O)c3ccccc3n12)N1CCN(c2ccccc2F)CC1 was read as Methyltransferases inactive.
O=C1c2ccccc2C(=O)c2cc(S(=O)(=O)NCCO)ccc21 was read as Methyltransferases inactive.
`COc1cc(/C=C/C(=O)OC[C@H]2O[C@@](CO)(O[C@H]3O[C@H](CO)[C@@H](O)[C@H](O)[C@H]3O)[C@@H](OC(=O)/C=C/c3ccc(O)c(OC)c3)[C@@H]2O)ccc1O` gave Methyltransferases active.
Screening Cc1ccc(N2C(=O)c3cc4occc4n3CC2(C)C(=O)NC2CCCCCCC2)cc1 (configuration not stated) returned Methyltransferases inactive.
`CC1CCC/C=C/C(=O)c2c(O)cc(O)cc2CC(=O)O1` (configuration not stated) gave Methyltransferases inactive.
`COc1ccc(-c2cc3n(n2)CC(C)(C(=O)NCc2ccccc2)N(c2ccc(C)c(C)c2)C3=O)cc1` (configuration not stated) gave Methyltransferases inactive.
CC(C)(O)c1ccccc1CC[C@@H](SCC1(CC(=O)O)CC1)c1cccc(/C=C/c2ccc3ccc(Cl)cc3n2)c1 was read as Methyltransferases active.
For CC1CCC(N2C(=O)c3ccc(-c4ccco4)n3CC2(C)C(=O)NC2CCCCCCC2)CC1 (configuration not stated) the results were Methyltransferases inactive.
Screening CC(C)CCN1C(=O)c2nc3ccccc3n2CC1(C)C(=O)NC1CCCC(C)C1C (configuration not stated) returned Methyltransferases inactive.
`CCCn1c(=O)c2ccc(C(=O)NCC(C)C)cc2n2c(=O)n(CC(=O)c3ccc(OC)cc3)nc12` gave Methyltransferases inactive.
For CCCCOC(=O)COc1ccc2c(-c3ccccc3)cc(=O)oc2c1 the results were Methyltransferases inactive.
Screening CC1(C(=O)NC2CCCCCCC2)Cn2c(cc3sccc32)C(=O)N1Cc1ccc2c(c1)OCO2 (configuration not stated) returned Methyltransferases inactive.
For Cc1cc(Nc2nc(N[C@@H](C)c3ccc(F)cc3)c(C#N)cc2F)n[nH]1 the results were Methyltransferases active!.
For CN1C(=O)c2cc(C(=O)NCCCN3CCCC3=O)nn2CC1(C)C(=O)NCc1ccc(F)cc1 (configuration not stated) the results were Methyltransferases inactive.
For COC(=O)C1=CO[C@@H](O[C@@H]2O[C@H](CO)[C@@H](O)[C@H](O)[C@H]2O)[C@@H]2C(COC(C)=O)=C[C@H](O)[C@H]12 the results were Methyltransferases inactive.
For O=C(Cn1ccc2cc(S(=O)(=O)N3CCCCC3)ccc21)NCC1CCCO1 (configuration not stated) the results were Methyltransferases inactive.
For CCCn1c(=O)c2ccc(C(=O)NC3CCCC3)cc2n2c(=O)n(Cc3cccc(C)c3)nc12 the results were Methyltransferases inactive.
Screening CCCn1c(=O)c2cc(Cl)ccc2n2c(SCC(=O)Nc3ccc(C)cc3C)nnc12 returned Methyltransferases inactive.
For O=C(Nc1ccc([N+](=O)[O-])cc1Cl)c1cc(Cl)ccc1O the results were Methyltransferases inactive.
`CCn1cc(-c2ccc(Cl)cc2)cc1C(=O)N1CCN(c2ccccn2)CC1` gave Methyltransferases inactive.
For O=C(Nc1ccccc1)N1CCC(OCc2noc(C3CCCO3)n2)CC1 (configuration not stated) the results were Methyltransferases inactive.
CCc1ccc(N2C(=O)c3cc(-c4ccc(OC)cc4)nn3CC2(C)C(=O)NC2CCCCC2)cc1 (configuration not stated) was read as Methyltransferases inactive.
For CCc1ccc(CNC(=O)c2cc3n(n2)CC(C)(C(=O)NC2CCCC2)N(CC)C3=O)cc1 (configuration not stated) the results were Methyltransferases inactive.
For CC1(C(=O)NC2CCCCC2)Cn2nc(-c3ccco3)cc2C(=O)N1CCc1ccccc1 (configuration not stated) the results were Methyltransferases inactive.
C=C(C)[C@H]1C[C@@H](O)C(=C)CC[C@@H](O)C(=C)[C@@H](O)C1 was read as Methyltransferases active.
`Cc1cnc(Nc2ccc(OCCN3CCCC3)cc2)nc1Nc1cccc(S(=O)(=O)NC(C)(C)C)c1` gave Methyltransferases active!.
`CC1(C)CC[C@]2(C(=O)O)CC[C@]3(C)C(=CCC4[C@@]5(C)C[C@@H](O)[C@H](O)C(CO)(CO)C5CC[C@]43C)C2[C@@H]1O` (some centres not stated) gave Methyltransferases active.
For COC(=O)C1=CO[C@@H](O[C@@H]2O[C@H](COC(=O)/C=C/c3cc(OC)c(O)c(OC)c3)[C@@H](O)[C@H](O)[C@H]2O)[C@@H]2C(CO)=CC[C@H]12 the results were Methyltransferases active.
